A short description of experiment [1]: BSK_3C_Proliferation: Cell Proliferation Assessment in the BioMAP Diversity Plus: 3C Assay (AID 2283006; active = hit-call score of the fitted dose curve at least 0.9, where 1 is the maximum; inactive = score below 0.9;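 for AC50: potency may reflect either rise or fall in cell number versus DMSO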). The settings on record: primary human endothelial cells (HUVEC). Summed up: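 Proliferation as total protein: sulforhodamine B (0.1%) stain of TCA-fixed subconfluent human umbilical vein endothelial cells, absorbance 560 nm, 48 h after dosing. Activity fitted in both directions against DMSO baseline.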

Experiment [2] has as its target Nuclear receptor subfamily 1 group I member 2 (Homo sapiens) (UniProt O75469). Description: ATG_PXR_TRANS: Attagene TRANS-FACTORIAL HepG2 Assay for human Pregnane X Receptor (PXR) (AID 2283008). An outline of the steps:
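HepG2 transfected (FuGene 6) with GAL4-UAS reporter units + PXR-Gal4 chimera; dosed 24 h. Total RNA → oligo(dT) RT → PCR → 6-FAM primer extension → HpaI cut → CE. Gain-of-signal vs DMSO.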

The target of experiment [3] is human RAR-related Orphan Receptor beta (RORb), RORB (gene 6096) (UniProt Q92753). The experiment in a line: ATG_RORb_TRANS: Attagene TRANS-FACTORIAL HepG2 Assay for human RAR-related Orphan Receptor beta (RORb) (AID 2283010). An outline of the steps:
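Read-out is reporter mRNA induction, quantified by RT-PCR with fluorescent capillary electrophoresis, 24 h post-dose in transiently transfected HepG2 expressing exogenous NR-Gal4 chimera. Activity fitted upward versus DMSO.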

For experiment [4], the target named is human RAR-related Orphan Receptor gamma (RORg), RORC (gene 6097) (UniProt P51449). The experiment in a line: ATG_RORg_TRANS: Attagene TRANS-FACTORIAL HepG2 Assay for human RAR-related Orphan Receptor gamma (RORg) (AID 2283011). Summed up: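 Chimeric RORg-Gal4 transactivation in transfected HepG2; 24 h exposure; RT-PCR/capillary electrophoresis readout of reporter mRNA, DMSO baseline.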

In experiment [5] the target is Retinoic acid receptor RXR-alpha (Homo sapiens) (UniProt P19793). The experiment in a line: ATG_RXRa_TRANS: Attagene TRANS-FACTORIAL HepG2 Assay for human Retinoid X Receptor alpha (RXRa) (AID 2283012). Summed up:
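TRANS format reporting activity of exogenous RXRa-Gal4 chimera in transiently transfected HepG2, 24 h exposure. Reporter transcripts quantified by RT-PCR with capillary electrophoresis, with gain of signal scored relative to DMSO.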

In experiment [6] the target is human Retinoid X Receptor beta (RXRb), RXRB (gene 6257) (UniProt P28702). Description: ATG_RXRb_TRANS: Attagene TRANS-FACTORIAL HepG2 Assay for human Retinoid X Receptor beta (RXRb) (AID 2283013). Summed up: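 Readout is reporter transcript induction after 24 h dosing. It is measured by RT-PCR of total RNA followed by fluorescent capillary electrophoresis. HepG2 liver cells carry transfected multiple reporter units driven by an exogenous RXRb-Gal4 fusion; activity is relative to DMSO.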

The target in experiment [7] is human Thyroid Receptor alpha (THRa1), THRA (gene 7067) (UniProt P10827). Description: ATG_THRa1_TRANS: Attagene TRANS-FACTORIAL HepG2 Assay for human Thyroid Receptor alpha (THRa1) (AID 2283014). Summed up: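 Measured here is mRNA from a GAL4-UAS reporter in transfected HepG2 cells carrying a Gal4-fused receptor, 24 h post-dose. DMSO served as negative control and baseline.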

Read-out in experiment [8]: E-selectin (Homo sapiens) (UniProt P16581)
Description: BSK_3C_Eselectin: BioMAP Diversity Plus: 3C Assay for Eselectin Biomarker Activity (AID 2283015; active = hit-call score of the fitted dose curve at least 0.9, where 1 is the maximum; inactive = score below 0.9;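 for outcome: cell surface E-selectin protein quantified by ELISA 24 h after dosing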). Conditions: primary human endothelial cells (HUVEC); actives raise or lower the signal. Summed up:
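Endpoint derived by bidirectional fitting against DMSO vehicle; signal is ELISA-detected E-selectin from primary HUVEC at 24 h post-dosing, with parallel SRB staining (0.1% SRB, 560 nm) flagging cytotoxicity.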

Read-out in experiment [9]: Interleukin-1 alpha (IL1a), IL1A (gene 3552)
Description: BSK_BE3C_IL1a: BioMAP Diversity Plus: BE3C Assay for Interleukin-1 alpha (IL1a) Biomarker Activity (AID 2283016; active = hit-call score of the fitted dose curve at least 0.9, where 1 is the maximum; inactive = score below 0.9). Conditions: primary human bronchial epithelial cells; actives raise or lower the signal. An outline of the steps: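 IL-1a measured by ELISA after 24 h treatment of human primary bronchial epithelial cells, with gain or loss of signal fitted versus DMSO. Parallel cultures stained with SRB gauge overt cytotoxicity.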

Read-out in experiment [10]: Monocyte Chemoattractant Protein-1 (MCP1), CCL2 (gene 6347)
Description: BSK_3C_MCP1: BioMAP Diversity Plus: 3C Assay for Monocyte Chemoattractant Protein-1 (MCP1) Biomarker Activity (AID 2283017; active = hit-call score of the fitted dose curve at least 0.9, where 1 is the maximum; inactive = score below 0.9). The settings on record: primary human endothelial cells (HUVEC); actives raise or lower the signal. Summed up: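 Using human vascular primary endothelium, researchers measured MCP-1 by ELISA 24 h after treatment, with DMSO serving as negative control for bidirectional fitting.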

Read-out in experiment [11]: Monocyte Chemoattractant Protein-1 (MCP1), CCL2 (gene 6347)
Description: BSK_4H_MCP1: BioMAP Diversity Plus: 4H Assay for Monocyte Chemoattractant Protein-1 (MCP1) Biomarker Activity (AID 2283018; active = hit-call score of the fitted dose curve at least 0.9, where 1 is the maximum; inactive = score below 0.9). The settings on record: primary human endothelial cells (HUVEC); actives raise or lower the signal. An outline of the steps: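 ELISA of MCP-1 (CCL2) 24 h after chemical dosing of HUVEC in the BioMAP 4H system. Gain or loss versus DMSO fitted; parallel SRB staining (560 nm) tracked overt cytotoxicity.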

Read-out in experiment [12]: Human Leukocyte Antigen - DR isotype (HLADR), HLA-DRA (gene 3122)
The experiment in a line: BSK_3C_HLADR: BioMAP Diversity Plus: 3C Assay for Human Leukocyte Antigen - DR isotype (HLADR) Biomarker Activity (AID 2283019; active = hit-call score of the fitted dose curve at least 0.9, where 1 is the maximum; inactive = score below 0.9;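 for outcome: ELISA of cell-surface HLA-DR on HUVEC 24 h after dosing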). Conditions: primary human endothelial cells (HUVEC); actives raise or lower the signal. An outline of the steps: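 Compound added to primary HUVEC cultures, 24 h incubation, then HLA-DR determined by ELISA; endpoint derived by bidirectional fitting relative to DMSO negative control.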

The target in experiment [13] is human Vitamin D Receptor (VDR), VDR (gene 7421) (UniProt P11473). The experiment in a line: ATG_VDR_TRANS: Attagene TRANS-FACTORIAL HepG2 Assay for human Vitamin D Receptor (VDR) (AID 2283022). An outline of the steps: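 Multiplexed TRANS reporter in HepG2; 24 h treatment; reporter mRNA by RT-PCR plus capillary electrophoresis; upregulation scored relative to DMSO.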

Experiment [14] in a line: BSK_3C_SRB: Viability Assessment in the BioMAP Diversity Plus: 3C Assay (AID 2283023; active = hit-call score of the fitted dose curve at least 0.9, where 1 is the maximum; inactive = score below 0.9;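 note: cells read 24 h after compound dosing; fitted both ways against DMSO so a hit may be signal rise or drop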). The settings on record: primary human endothelial cells (HUVEC). Summed up: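 Overt cytotoxicity is gauged in parallel confluent HUVEC cultures by SRB total-protein staining at the time of biomarker measurement, 24 h after dosing. Gain or loss of signal is fitted versus DMSO.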
Experiment [15] has as its target Peroxisome proliferator-activated receptor gamma (Homo sapiens) (UniProt P37231). Description: ATG_PPARg_TRANS: Attagene TRANS-FACTORIAL HepG2 Assay for human Peroxisome Proliferator-activated Receptor-gamma (PPARg) (AID 2283007). Summed up:
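HepG2 cells are transiently transfected with GAL4-UAS reporter units driven by chimeric NR-Gal4 fusions and dosed for 24 h. Reporter mRNA is quantified by RT-PCR, 6-FAM labelling, HpaI digestion and capillary electrophoresis. Induction is scored against DMSO.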

Read-out in experiment [16]: Interleukin-8 (IL8), CXCL8 (gene 3576)
Description: BSK_3C_IL8: BioMAP Diversity Plus: 3C Assay for Interleukin-8 (IL8) Biomarker Activity (AID 2283020; active = hit-call score of the fitted dose curve at least 0.9, where 1 is the maximum; inactive = score below 0.9). Conditions: primary human endothelial cells (HUVEC); actives raise or lower the signal. An outline of the steps:
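IL-8 was measured by ELISA in HUVEC cultures 24 h after chemical dosing, with gain or loss of signal fitted relative to DMSO. Parallel SRB total-protein staining tracked overt cytotoxicity.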

Read-out in experiment [17]: Monokine induced gamma interferon (MIG), CXCL9 (gene 4283)
The experiment in a line: BSK_3C_MIG: BioMAP Diversity Plus: 3C Assay for Monokine induced gamma interferon (MIG) Biomarker Activity (AID 2283021; active = hit-call score of the fitted dose curve at least 0.9, where 1 is the maximum; inactive = score below 0.9). The settings on record: primary human endothelial cells (HUVEC); actives raise or lower the signal. An outline of the steps: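 ELISA measurement of MIG in human umbilical vein endothelial cells 24 h after treatment. Cytotoxicity tracked by SRB staining in parallel cultures; gain or loss of signal fitted relative to DMSO.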

For experiment [18], the target named is human Retinoic Acid Receptor gamma (RARg), RARG (gene 5916) (UniProt P13631). The experiment in a line: ATG_RARg_TRANS: Attagene TRANS-FACTORIAL HepG2 Assay for human Retinoic Acid Receptor gamma (RARg) (AID 2283009). An outline of the steps:
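Transactivation of exogenous RARg-Gal4 fusion measured as reporter transcript induction after 24 h in transfected HepG2 cells. RNA reverse-transcribed, amplified, fluorescently labeled and resolved by capillary electrophoresis; increase relative to DMSO.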

Results filed as inconclusive are left out. Activity calls are given as the source filed them. Rule for the calls, unless noted: active = hit-call score of the fitted dose curve at least 0.9, where 1 is the maximum; inconclusive = response in the unintended direction; inactive = score below 0.9.

Sequence of human Retinoid X Receptor beta (RXRb), RXRB (gene 6257) (P28702 whole entry, looked up, the tested form may be a part): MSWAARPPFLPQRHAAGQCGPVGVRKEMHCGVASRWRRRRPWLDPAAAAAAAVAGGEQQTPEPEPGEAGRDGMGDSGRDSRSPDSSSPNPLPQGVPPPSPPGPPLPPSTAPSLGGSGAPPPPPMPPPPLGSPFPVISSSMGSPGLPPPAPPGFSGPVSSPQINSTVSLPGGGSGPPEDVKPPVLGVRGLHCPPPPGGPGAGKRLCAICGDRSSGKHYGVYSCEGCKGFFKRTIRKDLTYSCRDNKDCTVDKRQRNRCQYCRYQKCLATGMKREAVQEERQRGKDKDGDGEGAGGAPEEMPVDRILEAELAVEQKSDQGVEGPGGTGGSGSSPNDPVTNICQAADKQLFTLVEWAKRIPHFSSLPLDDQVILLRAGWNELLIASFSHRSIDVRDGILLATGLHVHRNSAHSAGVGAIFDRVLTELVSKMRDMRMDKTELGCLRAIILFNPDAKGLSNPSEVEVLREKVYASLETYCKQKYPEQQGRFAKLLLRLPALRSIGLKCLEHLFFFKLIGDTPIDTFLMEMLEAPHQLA
Sequence of human Thyroid Receptor alpha (THRa1), THRA (gene 7067) (P10827 whole entry, looked up, the tested form may be a part): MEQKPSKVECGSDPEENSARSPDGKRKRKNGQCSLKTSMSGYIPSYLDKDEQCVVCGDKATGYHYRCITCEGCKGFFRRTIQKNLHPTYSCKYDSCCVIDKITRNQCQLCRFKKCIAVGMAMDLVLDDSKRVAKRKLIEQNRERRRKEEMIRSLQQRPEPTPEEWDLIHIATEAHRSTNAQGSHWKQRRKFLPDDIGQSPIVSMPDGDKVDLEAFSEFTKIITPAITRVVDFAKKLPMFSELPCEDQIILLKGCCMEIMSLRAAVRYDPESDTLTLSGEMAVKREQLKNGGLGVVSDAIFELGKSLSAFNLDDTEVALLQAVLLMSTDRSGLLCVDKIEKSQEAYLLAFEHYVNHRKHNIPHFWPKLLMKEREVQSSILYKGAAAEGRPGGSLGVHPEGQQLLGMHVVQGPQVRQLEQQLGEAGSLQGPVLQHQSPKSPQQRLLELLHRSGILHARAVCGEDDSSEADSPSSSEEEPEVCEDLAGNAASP
Sequence of E-selectin (Homo sapiens) (P16581 whole entry, looked up): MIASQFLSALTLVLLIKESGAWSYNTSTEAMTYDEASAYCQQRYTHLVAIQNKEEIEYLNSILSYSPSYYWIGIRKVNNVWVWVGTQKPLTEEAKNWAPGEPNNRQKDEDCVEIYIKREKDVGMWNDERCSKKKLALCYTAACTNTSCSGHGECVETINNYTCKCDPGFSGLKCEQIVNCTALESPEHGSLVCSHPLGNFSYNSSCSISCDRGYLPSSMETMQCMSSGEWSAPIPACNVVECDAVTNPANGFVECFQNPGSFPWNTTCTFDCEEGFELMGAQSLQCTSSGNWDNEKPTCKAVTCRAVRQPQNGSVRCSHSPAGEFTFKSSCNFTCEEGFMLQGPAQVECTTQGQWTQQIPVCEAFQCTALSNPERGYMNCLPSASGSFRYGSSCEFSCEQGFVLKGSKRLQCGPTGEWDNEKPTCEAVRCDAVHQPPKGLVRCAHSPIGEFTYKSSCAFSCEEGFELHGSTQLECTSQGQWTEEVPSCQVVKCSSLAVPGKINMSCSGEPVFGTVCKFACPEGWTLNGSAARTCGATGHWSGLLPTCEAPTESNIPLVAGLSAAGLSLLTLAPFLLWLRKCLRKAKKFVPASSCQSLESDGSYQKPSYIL
Sequence of human Vitamin D Receptor (VDR), VDR (gene 7421) (P11473 whole entry, looked up): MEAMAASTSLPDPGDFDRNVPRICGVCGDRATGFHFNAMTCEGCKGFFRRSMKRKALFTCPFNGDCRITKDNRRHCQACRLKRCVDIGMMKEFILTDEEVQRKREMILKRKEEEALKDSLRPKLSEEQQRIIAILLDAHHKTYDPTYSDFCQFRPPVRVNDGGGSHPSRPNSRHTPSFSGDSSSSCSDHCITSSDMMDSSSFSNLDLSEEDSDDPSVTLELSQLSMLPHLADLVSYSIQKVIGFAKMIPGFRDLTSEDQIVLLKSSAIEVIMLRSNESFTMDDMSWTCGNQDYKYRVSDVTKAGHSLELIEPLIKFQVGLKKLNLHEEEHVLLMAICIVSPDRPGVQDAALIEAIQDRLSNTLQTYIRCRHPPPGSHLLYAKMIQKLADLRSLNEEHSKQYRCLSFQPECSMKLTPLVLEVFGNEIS
Sequence of Retinoic acid receptor RXR-alpha (Homo sapiens) (P19793 whole entry, looked up, the tested form may be a part): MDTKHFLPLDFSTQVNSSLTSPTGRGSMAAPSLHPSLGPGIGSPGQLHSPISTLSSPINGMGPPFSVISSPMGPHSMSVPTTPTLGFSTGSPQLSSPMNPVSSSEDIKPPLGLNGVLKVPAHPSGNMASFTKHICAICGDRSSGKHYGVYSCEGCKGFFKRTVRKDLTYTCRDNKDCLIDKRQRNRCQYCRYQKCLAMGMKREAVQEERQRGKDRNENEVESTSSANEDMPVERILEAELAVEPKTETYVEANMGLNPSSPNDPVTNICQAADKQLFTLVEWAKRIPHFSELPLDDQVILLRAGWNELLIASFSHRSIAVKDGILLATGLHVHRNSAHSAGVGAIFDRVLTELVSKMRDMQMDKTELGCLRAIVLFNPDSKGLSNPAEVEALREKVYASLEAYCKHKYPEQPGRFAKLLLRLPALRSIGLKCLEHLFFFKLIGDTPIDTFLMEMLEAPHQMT
Sequence of human RAR-related Orphan Receptor gamma (RORg), RORC (gene 6097) (P51449 whole entry, looked up, the tested form may be a part): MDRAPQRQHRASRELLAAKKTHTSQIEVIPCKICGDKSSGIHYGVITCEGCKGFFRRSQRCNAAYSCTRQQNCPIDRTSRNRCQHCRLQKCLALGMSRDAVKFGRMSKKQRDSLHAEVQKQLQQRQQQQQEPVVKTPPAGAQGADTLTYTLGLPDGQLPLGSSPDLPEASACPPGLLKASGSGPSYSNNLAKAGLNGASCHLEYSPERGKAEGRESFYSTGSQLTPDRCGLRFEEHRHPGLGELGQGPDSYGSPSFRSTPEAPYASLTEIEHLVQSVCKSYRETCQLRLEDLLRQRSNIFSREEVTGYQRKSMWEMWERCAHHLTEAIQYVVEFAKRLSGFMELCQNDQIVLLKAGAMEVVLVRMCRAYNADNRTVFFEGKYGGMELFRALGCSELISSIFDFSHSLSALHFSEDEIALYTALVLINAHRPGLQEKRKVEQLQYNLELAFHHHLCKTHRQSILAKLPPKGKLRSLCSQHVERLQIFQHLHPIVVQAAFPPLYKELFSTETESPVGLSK
Sequence of Nuclear receptor subfamily 1 group I member 2 (Homo sapiens) (O75469 whole entry, looked up, the tested form may be a part): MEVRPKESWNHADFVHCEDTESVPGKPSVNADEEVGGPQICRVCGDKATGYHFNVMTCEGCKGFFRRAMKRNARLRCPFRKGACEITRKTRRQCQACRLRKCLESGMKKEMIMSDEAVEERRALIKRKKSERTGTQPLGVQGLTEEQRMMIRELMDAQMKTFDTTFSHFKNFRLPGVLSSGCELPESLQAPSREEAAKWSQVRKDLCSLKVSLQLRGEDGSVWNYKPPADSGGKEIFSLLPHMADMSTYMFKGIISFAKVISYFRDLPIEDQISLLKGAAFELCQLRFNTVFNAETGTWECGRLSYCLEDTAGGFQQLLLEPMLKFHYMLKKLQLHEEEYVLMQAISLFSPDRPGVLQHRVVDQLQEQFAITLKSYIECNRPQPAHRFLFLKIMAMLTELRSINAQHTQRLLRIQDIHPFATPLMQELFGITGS
Sequence of human RAR-related Orphan Receptor beta (RORb), RORB (gene 6096) (Q92753 whole entry, looked up, the tested form may be a part): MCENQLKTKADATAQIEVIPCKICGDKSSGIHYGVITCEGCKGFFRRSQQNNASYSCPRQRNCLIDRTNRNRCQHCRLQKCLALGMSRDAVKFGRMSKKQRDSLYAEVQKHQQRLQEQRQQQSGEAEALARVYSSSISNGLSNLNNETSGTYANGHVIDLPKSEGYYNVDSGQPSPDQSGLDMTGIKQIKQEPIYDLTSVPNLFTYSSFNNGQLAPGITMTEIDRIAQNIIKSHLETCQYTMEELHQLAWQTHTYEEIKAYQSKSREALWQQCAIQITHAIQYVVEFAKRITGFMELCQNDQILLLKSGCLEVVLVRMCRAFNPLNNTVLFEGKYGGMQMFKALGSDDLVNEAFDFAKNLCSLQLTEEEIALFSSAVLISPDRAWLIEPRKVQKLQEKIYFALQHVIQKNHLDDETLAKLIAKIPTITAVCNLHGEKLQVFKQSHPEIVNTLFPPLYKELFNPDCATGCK
Sequence of Peroxisome proliferator-activated receptor gamma (Homo sapiens) (P37231 whole entry, looked up, the tested form may be a part): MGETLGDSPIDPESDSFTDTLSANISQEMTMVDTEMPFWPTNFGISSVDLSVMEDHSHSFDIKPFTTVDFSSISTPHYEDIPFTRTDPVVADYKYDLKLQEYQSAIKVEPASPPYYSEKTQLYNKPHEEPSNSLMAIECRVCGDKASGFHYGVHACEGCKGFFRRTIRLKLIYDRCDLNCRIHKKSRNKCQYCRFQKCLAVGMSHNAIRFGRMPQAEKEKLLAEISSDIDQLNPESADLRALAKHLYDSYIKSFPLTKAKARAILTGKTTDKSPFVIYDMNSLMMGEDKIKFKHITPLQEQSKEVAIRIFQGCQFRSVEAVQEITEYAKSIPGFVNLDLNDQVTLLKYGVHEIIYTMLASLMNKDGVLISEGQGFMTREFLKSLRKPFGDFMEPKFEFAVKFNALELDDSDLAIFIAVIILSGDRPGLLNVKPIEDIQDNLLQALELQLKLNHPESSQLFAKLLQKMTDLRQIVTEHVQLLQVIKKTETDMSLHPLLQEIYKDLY
Sequence of human Retinoic Acid Receptor gamma (RARg), RARG (gene 5916) (P13631 whole entry, looked up, the tested form may be a part): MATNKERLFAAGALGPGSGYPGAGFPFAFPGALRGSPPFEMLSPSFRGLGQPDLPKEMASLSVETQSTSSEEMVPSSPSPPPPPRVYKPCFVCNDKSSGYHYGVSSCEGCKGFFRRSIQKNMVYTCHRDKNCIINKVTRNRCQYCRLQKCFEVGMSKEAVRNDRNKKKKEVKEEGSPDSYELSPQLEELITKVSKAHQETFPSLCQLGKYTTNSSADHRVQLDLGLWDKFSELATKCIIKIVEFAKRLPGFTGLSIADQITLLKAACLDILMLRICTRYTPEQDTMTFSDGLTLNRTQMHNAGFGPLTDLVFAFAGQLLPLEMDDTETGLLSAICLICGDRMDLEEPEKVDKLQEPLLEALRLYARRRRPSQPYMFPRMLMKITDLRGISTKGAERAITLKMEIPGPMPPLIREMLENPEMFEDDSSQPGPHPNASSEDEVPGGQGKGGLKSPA

For `NC(=O)O`, the result in [1], in experiment [2], in [3], in experiment [4], in experiment [5] and in experiment [6] was inactive. In addition, the result in experiment [7], in experiment [8], in [9], in [10], in experiment [11] and in experiment [12] was inactive. The molecule was called inactive in [13] and in experiment [14].
On to `CC(=[OH+])/C=C(/C)[O-].CC(=[OH+])/C=C(/C)[O-].CC(=[OH+])/C=C(/C)[O-].[Al]`, for which the result in experiment [15], in [2], in experiment [3], in [4], in experiment [6] and in experiment [13] was inactive.
On to `O=C(OC1CCCCC1)c1ccccc1C(=O)OC1CCCCC1`, for which the AC50 is 9.38 µM (active) in experiment [1]; 0.554 µM (active) in experiment [2]; 7.44 µM (active) in experiment [6]; 11.3 µM (active) in [8]; 11.6 µM (active) in experiment [9]; 11.7 µM (active) in [10]. Besides, the AC50 was 8.94 µM (active) in [11], 8.72 µM (active) in experiment [12], 8.46 µM (active) in [16] and 10.9 µM (active) in experiment [14]. Moreover, the molecule was classed as inactive in [7], in experiment [17] and in experiment [13].
Regarding `CCc1ccccc1N`, the molecule was called inactive in [15], in [2], in [3], in [4] and in experiment [13].
Regarding `Nc1ccc(Cl)cc1C(=O)c1ccccc1`, the results for the half-maximal activity concentration (AC50) in experiment [15], in experiment [2] and in experiment [6] were 25.8 µM (active), 10.5 µM (active) and 21.9 µM (active), respectively. Further, the molecule was called inactive in experiment [4], in experiment [5] and in experiment [7].
As to `CCC[CH2][Sn]([CH2]CCC)([CH2]CCC)[O]C(=O)c1ccccc1`, the AC50 in experiment [15] is 0.0116 µM (active); in experiment [2], 0.344 µM (active); in [5] it was 0.00575 µM (active); in experiment [6], 0.105 µM (active). Besides, the result in experiment [13] was inactive.
`COC(=O)c1sccc1S(=O)(=O)NC(=O)Nc1nc(C)nc(OC)n1`: the outcome in experiment [1], in experiment [2], in experiment [6], in experiment [8], in experiment [9] and in experiment [10] was inactive. Also, the result in experiment [11], in experiment [12], in [17] and in [14] was inactive.
Regarding `COc1ccc(OC)c(C=O)c1`, the result in experiment [15], in [3], in experiment [4], in experiment [6] and in experiment [13] was inactive. In addition, the AC50 in experiment [2] was 6.5 µM (active).
Consider `Fc1ccc(C2(Cn3cncn3)OC2c2ccccc2Cl)cc1` (stereo not drawn), for which the molecule was called inactive in experiment [15], in [18] and in experiment [13]. Also, in experiment [2], the half-maximal activity concentration (AC50) is 2.24 µM (active).
Regarding `C[C@@H](Oc1ccc(Cl)cc1Cl)C(=O)O`, the outcome in experiment [18], in experiment [6], in [7] and in experiment [13] was inactive.
In the case of `CCOC(=O)CP(=O)(OCC)OCC`, the molecule was called inactive in experiment [2] and in experiment [7].
For the molecule `OCC(O)CCl` (stereo not drawn), the call in experiment [2], in experiment [3], in [5] and in experiment [13] was inactive.
For the molecule `C=CC(=O)N(C)C`, the call in [15], in experiment [2], in [5] and in experiment [13] was inactive.

By AC50 is commonly meant the concentration at which the activity in the assay is half-maximal.

These data come from PubChem BioAssay (EPA / NIEHS).
